This is an account of results in PubChem BioAssay AID1565 (Sanford-Burnham Center for Chemical Genomics, 2009).

The structures appear in SMILES notation. The whole screen tested about 290,000 compounds, of which about 3,200 (1.1%) were called active. Cut-off read from the data, not from the text of the source: active = inhibition above about 60%; inactive = the rest. The list comes from a sample in which actives are over-represented; it also holds similar structures and randomly drawn compounds.

This assay deals with Phosphoethanolamine/phosphocholine phosphatase (Homo sapiens) (UniProt Q8TCT1). The assay is described as follows: PubChem AID 1565. Particulars: recombinant PHOSPHO1, absorbance phosphatase assay; at 13.3 µM; active compounds read high.
Sequence of Phosphoethanolamine/phosphocholine phosphatase (Homo sapiens) (Q8TCT1 whole entry, looked up): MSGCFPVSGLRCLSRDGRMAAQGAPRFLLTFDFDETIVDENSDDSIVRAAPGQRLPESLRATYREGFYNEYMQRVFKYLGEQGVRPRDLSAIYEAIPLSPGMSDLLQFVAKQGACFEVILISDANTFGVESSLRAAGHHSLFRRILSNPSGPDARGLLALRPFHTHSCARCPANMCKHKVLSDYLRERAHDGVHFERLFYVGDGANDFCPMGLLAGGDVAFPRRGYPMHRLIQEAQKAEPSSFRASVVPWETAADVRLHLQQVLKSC
With `Cc1ccc(S(=O)(=O)N2CCN=C2SCc2c(F)cccc2Cl)cc1`, the inhibition is 22.6% (inactive).

Turning to `COc1ccc(S(=O)(=O)N2CCOC2CNC(=O)C(=O)NCc2ccncc2)cc1C` (centres undefined), the inhibition is 19.8% (inactive).

For `C[N+]1(CCNC(=O)/C=N/O)CCCCC1`, the inhibition is 91.1% (active).

For `Cc1cc(C)cc(NS(=O)(=O)c2ccc(F)cc2)c1`, the inhibition was 28.3% (inactive).

Turning to `COc1ccc(OC)c(CNC(=O)Cn2nc(C)c3c(C)n(-c4ccc(C)cc4)nc3c2=O)c1`, the inhibition was 24% (inactive).

As for `COc1ccc(CNC(=O)C(C)n2nc(C)c3c(C)n(-c4ccccc4)nc3c2=O)c(OC)c1` (centres undefined), the inhibition is 64.7% (active).

Consider `CSCCC(NC(=O)COc1ccccc1)C(=O)OCC(=O)c1cc2ccccc2o1` (centres undefined), for which the inhibition was 0.2% (inactive).

For the compound `COc1ccc(C2CC(=O)NC(=O)C2)cc1`, the inhibition was 22.9% (inactive).

On to `CC1CCN(CC(=O)c2c[nH]c3ccccc23)CC1`, for which the inhibition is 47.6% (inactive).

As for `CSc1nnc(-c2ccncc2)n1CCCN1CCCC1=O`, the inhibition was 86.5% (active).

Turning to `CSc1ncccc1C(=O)NCc1ccccc1Cl`, the inhibition is 44.9% (inactive).

Take `CCn1c(SCC(=O)NCC2CCCO2)nc2cc(S(=O)(=O)N3CCCCC3)ccc21` (centres undefined): the inhibition was 14.5% (inactive).

For `CC1CCN(C(=O)/C(=C\c2ccccc2F)NC(=O)c2ccccc2)CC1`, the inhibition was 18.7% (inactive).

Turning to `COc1cccc(C(=O)N2CCC(n3nccc3NC(=O)C3CCOC3)CC2)c1` (centres undefined), the inhibition is 40.8% (inactive).

As for `COc1cc(C(=S)N2CCOCC2)ccc1O`, the inhibition was 3.5% (inactive).

Regarding `Fc1cccc(Cc2noc(CN3CCN(c4cnccn4)CC3)n2)c1`, the inhibition was 62.8% (active).

For the compound `COC(=O)c1cccc(N2C(=O)C3C4C=CC(CC4)C3C2=O)c1` (centres undefined), the inhibition was 37.1% (inactive).

For the compound `O=C(Cn1ncc2c3ccccc3n(Cc3ccccc3)c2c1=O)NCc1ccccn1`, the inhibition is -6.3% (inactive).

`O=C(c1cccc([N+](=O)[O-])c1)N1CCN(Cc2ccccc2)CC1`: the inhibition is 18.4% (inactive).

Turning to `COc1cc(NC(=O)CN(C)S(=O)(=O)c2ccc3nc(C)sc3c2)cc(OC)c1`, the inhibition was -3% (inactive).

As to `CC(=O)NCC(=O)N1CCC(n2nccc2NC(=O)CCCc2ccccc2)CC1`, the inhibition is 65.8% (active).

On to `CCOc1ccccc1Nc1nnc(SCc2ccc(C(=O)OC)o2)s1`, for which the inhibition was 48.3% (inactive).

As for `COc1cc(NC(=O)C2CC(c3ccccc3O)=NO2)c(OC)cc1Cl` (centres undefined), the inhibition is 24.3% (inactive).

In the case of `COc1ccc(CN(C)C(=O)c2cc(-c3ccc(C)cc3C)nc3ccccc23)c(OC)c1OC`, the inhibition is 31.9% (inactive).

With `COc1cc(/C=N/n2c(C)n[nH]c2=S)ccc1OCc1ccccc1`, the inhibition is 69.1% (active).

Turning to `COCCNC(=O)c1ccc2nc(Cc3ccc(OC)c(OC)c3)oc2c1`, the inhibition is -8.2% (inactive).

On to `COC(=O)c1ccc(COc2ccc(C#N)cc2)o1`, for which the inhibition was 44.1% (inactive).

For `COc1ccc(O)c(/C=N/N=C/c2cccc([N+](=O)[O-])c2)c1`, the inhibition is 4.2% (inactive).

As for `Cc1cc(-c2ccc(C)c(S(=O)(=O)Nc3ccc(S(N)(=O)=O)cc3)c2)on1`, the inhibition was 44.5% (inactive).

With `Cc1ccc2c(CSc3nncs3)cc(=O)oc2c1`, the inhibition is 76.1% (active).

Regarding `O=C(CCN1C(=O)[C@@H]2Cc3ccccc3CN2C1=O)NCCc1ccccc1`, the inhibition is 38.2% (inactive).

For the compound `Clc1cc(NC2CCCCC2)ncn1`, the inhibition was -10.9% (inactive).

Turning to `O=C(C[C@H]1C(=O)N(c2ccc(F)c(F)c2)C[C@@H]1Cc1ccccc1)Nc1ccccc1`, the inhibition is -7.3% (inactive).

As for `COc1ccc(N2C(=O)CC(Sc3n[nH]c(-c4ccc(C)cc4)n3)C2=O)cc1` (centres undefined), the inhibition was 10.2% (inactive).

With `CCOC(=O)N1CCN(CCC(=O)Nc2ccccc2)CC1`, the inhibition is 44.4% (inactive).

Take `CC(=O)OCc1cc2cc(C)ccc2[nH]c1=O`: the inhibition was -4.1% (inactive).

Regarding `Cn1c(=O)oc2cc(S(=O)(=O)NCCC(=O)NCc3ccccc3Cl)ccc21`, the inhibition is 75.4% (active).

As to `COc1cc(C(=O)OC2CCOC2=O)c([N+](=O)[O-])cc1OC` (centres undefined), the inhibition was 32.3% (inactive).

Consider `CCN(c1cccc(C)c1)S(=O)(=O)c1ccc(-c2coc(C)n2)cc1`, for which the inhibition was -0.1% (inactive).

For `Cc1ccc(CNC(=O)C2(C(F)(F)F)C/C(=C\Cc3ccccc3)CCCO2)o1` (centres undefined), the inhibition is -1.7% (inactive).

Turning to `O=C(NCc1cccnc1)C12CC3CC(CC(C3)C1)C2`, the inhibition was 32.6% (inactive).

Take `CCOc1ccc(/C(O)=C2\C(=O)C(=O)N(c3ccc(OC)cc3)C2c2ccccc2[N+](=O)[O-])cc1` (centres undefined): the inhibition was 60.8% (active).

As for `O=C(C1CC1)N1N=C(c2ccc(Br)cc2)CC1(O)C(F)(F)F` (centres undefined), the inhibition is 15.6% (inactive).

On to `Cc1ccc(NC(=O)C2CCCN2S(=O)(=O)c2cccc3cccnc23)c(C)c1` (centres undefined), for which the inhibition is 70.1% (active).

Take `COC(=O)c1ccc(S(=O)(=O)N2CCc3ccccc3C2)cc1`: the inhibition was 44.4% (inactive).

On to `CC(C)C(C(=O)NCc1ccco1)N(CC1CCCO1)C(=O)CNS(=O)(=O)c1ccc(F)cc1` (centres undefined), for which the inhibition was 46.2% (inactive).

Regarding `CCN(CC(=O)NCc1cccs1)C(=O)c1ccccc1F`, the inhibition was 16.3% (inactive).

Turning to `CC(C)CCOc1ccc(C(=O)C[N+]2(C)CCOCC2)cc1`, the inhibition was 90.6% (active).

Consider `Oc1ccccc1CN1CCN(C(c2ccccc2)c2ccccc2)CC1`, for which the inhibition is 34.3% (inactive).

For the compound `COc1ccc(NS(=O)(=O)c2ccc(NC(=S)NC(=O)CC(C)C)cc2)cc1`, the inhibition is -49.5% (inactive).

With `Cc1ccc(NC(=O)N2CCC(O)(c3cccnc3)CC2)cc1`, the inhibition is 1% (inactive).

With `O=C(N/N=C/c1cccc(OCc2ccccc2)c1)c1ccc(Br)o1`, the inhibition was 41.4% (inactive).

As to `CCN1CCN(C(c2cccnc2)c2cc(Cl)c3cccnc3c2O)CC1` (centres undefined), the inhibition is 98.8% (active).

For the compound `O=c1[nH]c2ccc(S(=O)(=O)N3CCCC3)cc2[nH]1`, the inhibition is 39.1% (inactive).

Consider `O=C(NCCN1CCCC(O)C1)c1cc(COc2c(F)cccc2F)on1` (centres undefined), for which the inhibition was 54.7% (inactive).

Turning to `Cc1ccc(Nc2nc(N3CCOCC3)nc(N3CCOCC3)n2)cc1Cl`, the inhibition was 6.9% (inactive).

On to `CCOc1ccc(OCCSc2nc3ccccc3n2CC(=O)O)cc1`, for which the inhibition is 13.8% (inactive).

For `CCOC(=O)c1c(N)sc(C(C)=O)c1C`, the inhibition was 33% (inactive).

On to `CCCc1cc(-c2n[nH]c(=S)n2Cc2ccccc2)cs1`, for which the inhibition was 82.7% (active).

For `O=C(C1CC1)N1N=C2CCCCC2C1(O)C(F)(F)F` (centres undefined), the inhibition is 60.9% (active).

With `Cc1ccc(-n2c(C)cc(/C=N/Nc3ccc([N+](=O)[O-])cn3)c2C)c(C)c1`, the inhibition was 98.7% (active).

On to `Cc1c(C(=O)NCC(c2ccco2)N2CCCC2)oc2ccc(Cl)cc12` (centres undefined), for which the inhibition is 7% (inactive).

Take `COc1cc2c(cc1OC)C(/C=C/c1ccco1)=NCC2`: the inhibition was 5.3% (inactive).

For the compound `COc1ccc2[nH]c(=O)c(-c3noc(-c4ccc(F)cc4)n3)cc2c1`, the inhibition was 80.2% (active).

`Cn1c(Cn2nnc3ccccc32)nnc1SCC(=O)c1ccccc1F`: the inhibition was 68.8% (active).

`O=C(O)CSCC(=O)Nc1cccc(C(F)(F)F)c1`: the inhibition is 61.5% (active).

Consider `COc1ccc(-c2noc(CCCC(=O)NC3CCCC3)n2)cc1OC`, for which the inhibition is 18.5% (inactive).

Take `Nc1ccc(-c2nnc(-c3ccccc3)o2)cc1`: the inhibition is 4.2% (inactive).

On to `CCCCC(=O)Nc1ccccc1N1CCN(c2ccc(F)cc2)CC1`, for which the inhibition was -152% (inactive).

With `c1ccc(CN2CCC(N=C3NN=C(c4ccc5c(c4)OCCO5)CS3)CC2)cc1`, the inhibition is 12.7% (inactive).

Consider `O=C(CSc1nc2ccc(Nc3nc(N4CCOCC4)nc(N4CCOCC4)n3)cc2s1)NCc1ccco1`, for which the inhibition is 16.2% (inactive).

Regarding `CC(C)[C@H](NC(=O)N1CCn2c1nc1ccccc12)C(=O)NC1CC1`, the inhibition is 46.9% (inactive).

For `Cc1c(S(=O)(=O)NC(C)c2ccccc2)c(=O)n(C)c(=O)n1C` (centres undefined), the inhibition was -5.4% (inactive).

As for `COC(=O)c1sccc1NC(=O)CC1C(=O)NCCN1C(=O)Nc1ccc(F)cc1F` (centres undefined), the inhibition is 31.6% (inactive).

Consider `O=C(CN1CCN(c2ccccc2)CC1)Nc1ccc(F)cc1`, for which the inhibition was 27% (inactive).

Take `CSCCC(NC(=O)c1cc([N+](=O)[O-])cc([N+](=O)[O-])c1)c1nc2ccccc2[nH]1` (centres undefined): the inhibition was -8.6% (inactive).

In the case of `Cc1nc2ccc(C(=O)N3CCN(c4ccccc4)CC3)cc2s1`, the inhibition is -38.4% (inactive).

For the compound `Cc1cc(C)cc(NC(=O)NCc2ccccn2)c1`, the inhibition is 19% (inactive).

In the case of `Cn1cc(CN2CCCC(CO)C2)c(-c2ccc(Oc3ccccc3)cc2)n1` (centres undefined), the inhibition is 39.5% (inactive).

Take `Cn1cc(Cl)c(C(=O)NNC(=S)Nc2cccc(Cl)c2)n1`: the inhibition is -35.3% (inactive).

`COC(=O)c1cc(C(=O)NC(C)C2CC3CCC2C3)cc([N+](=O)[O-])c1` (centres undefined): the inhibition was 26.5% (inactive).

Turning to `Cc1ccc2nc(N3C(=O)C(O)=C(C(=O)c4ccco4)C3c3cccc(O)c3)sc2c1` (centres undefined), the inhibition was 40.5% (inactive).

On to `CCOC(=O)CNC(=O)CSc1nnc(-c2cccc(OC)c2)n1CC`, for which the inhibition is 47.2% (inactive).

With `O=C(c1cccc(F)c1)N1CCC(O)(c2cccnc2)CC1`, the inhibition is 36.6% (inactive).

For the compound `COc1ccc(-n2c(C)cc(C(=O)CSc3nnc(-c4cccs4)o3)c2C)cc1`, the inhibition was 85.5% (active).

Consider `O=C(O)CC1(CC(=O)Nc2cccc(C(F)(F)F)c2)CCCC1`, for which the inhibition is 24% (inactive).

Consider `CC(C)C(=O)NCc1cc(-c2ccc(Cl)cc2)no1`, for which the inhibition is 32.2% (inactive).

As for `CCOc1cc(C(=S)N2CCOCC2)ccc1OS(=O)(=O)c1ccc(Br)cc1`, the inhibition is 8.5% (inactive).

Turning to `CCC(C)Sc1nnc(-c2c[nH]c3ccccc23)n1CCOC` (centres undefined), the inhibition is 61.5% (active).

In the case of `Oc1ccccc1-c1cc(-c2ccc(Cl)cc2)n[nH]1`, the inhibition is 19.7% (inactive).

`COc1ccc(OC)c(NC(=O)CN(C)CCOc2ccc(Br)cc2)c1`: the inhibition is -11.8% (inactive).

Consider `COC(=O)c1ccc(NC(=O)CSc2nc(N)c(NC(=O)c3ccc(Br)o3)c(=O)[nH]2)cc1`, for which the inhibition is 42.8% (inactive).

Turning to `CC(C)c1ccc(S(=O)(=O)NC2CCCC2)cc1`, the inhibition was 24% (inactive).

With `CCc1ccc(NC2Nc3cc(C)nn3S2)cc1` (centres undefined), the inhibition was -1% (inactive).

As a reminder, the inhibition is the change of the read-out against control, counted positive when it falls.
